According to ChEMBL document CHEMBL1157539, “Thousands of chemical starting points for antimalarial lead identification” (Nature, 2010):

These compounds were tested on Plasmodium falciparum (assay: GSK_TCMDC: Inhibition of Plasmodium falciparum 3D7 in whole red blood cells, using parasite LDH activity as an index of growth. Test compounds present at 2uM).
Type: functional

Inhibition, 91%:
O=C(Nc1cccc(CN2CCN(Cc3ccc(O)cc3)CC2)c1)c1cccc(C(F)(F)F)c1.O=C(O)C(F)(F)F

Inhibition, 96%:
COc1cc(CNCCCNc2nc(=O)c3sccc3[nH]2)c2[nH]cc(Cl)c2c1.CS(=O)(=O)O
CN1CCCN(Cc2cccc(-c3ccc(CNC(=O)c4cccc(Cl)c4)c(F)c3)c2)CC1.O=C(O)C(F)(F)F

Inhibition, 100%:
COc1ccc(-c2c(C(F)(F)F)nn(C)c2NC(=O)Nc2ccc(F)cc2F)cc1
CCN(CC)/C(=N/C(=N)NCc1ccc(Cl)cc1Cl)NCCCCCCN/C(=N\C(=N)NCc1ccc(Cl)cc1Cl)N(CC)CC
CC(=O)O.Nc1nc(N)c2cc3ccc(OCc4ccccc4)cc3nc2n1
CNCCNC(=O)C1Cc2c([nH]c3c(C)cccc23)C(c2ccc(Cl)c(Cl)c2)N1 (stereo unspecified)
COc1cc(C(=O)NCCCN2CCN(c3cccc(Cl)c3)CC2)ccc1-c1cc2cc(Cl)c(Cl)cc2[nH]1
Oc1ccc(Br)cc1C(O)CNCc1ccccc1OCc1ccccc1 (stereo unspecified)
O=S(=O)(Nc1ccc(CCN2CCC(N3CCCCC3)CC2)cc1)c1ccc(Cl)cc1
O=C(Nc1ccc(-c2nc3ccccc3[nH]2)cc1)C1CCN(Cc2ccc(F)cc2)CC1
COC(=O)c1cccc(OCCNC2CCN(C[C@H](O)c3ccnc4ccc(OC)cc34)CC2)c1.O=C(O)C(=O)O
Nc1c2c(nc3ccc(C(=O)Nc4ccc(Br)cc4)cc13)CCCC2
COc1cc2c(cc1CCNCCCCNCCc1cc3c(cc1OC)CCCC3)CCCC2.CS(=O)(=O)O
CC(=O)c1c[nH]c2ccc(/C=C/C(=O)NC3CCC(CCN4CCc5ccc(C#N)cc5CC4)CC3)cc12.Cl (stereo unspecified)
O=S(=O)(c1cccc(Cl)c1F)N(CCC(O)(C(F)(F)F)C(F)(F)F)Cc1cccc(O)c1

Inhibition, 81%:
c1ccc(-c2csc(Nc3nc4cc5c(cc4s3)OCO5)n2)nc1

Inhibition, 99%:
O=C(NCC1CC1)C1CCN(C(c2ccc(Cl)cc2)c2ccc(Cl)cc2)CC1
Cc1cc(NC(=O)NCCN2CCC(NS(=O)(=O)c3cccc(Br)c3)C2)c2ccccc2n1.O=C(O)C(F)(F)F (stereo unspecified)
CCOCCCn1c(=N)c(C(=O)NCc2ccc(OC)cc2)cc2c(=O)n3cccc(C)c3nc21
O=C(/C=C/c1ccc(C(F)(F)F)cc1)NCCCCCN1CCCN(C(=O)Nc2ccc(Cl)c(C(F)(F)F)c2)CC1
O=C(NCCCCN1CCC(c2ccc(C(F)(F)F)cc2C(F)(F)F)CC1)c1ccc(NC(=O)c2ccc(Cl)cc2)cc1

Inhibition, 87%:
Cc1ccc(CNC(=O)[C@H](CC(C)C)Nc2cc(C)nc(NCc3ccccc3C)n2)cc1.O=C(O)C(F)(F)F

Inhibition, 98%:
Cn1cc(C(=O)Nc2cccc(-c3cccc(-c4nc5cc(F)ccc5[nH]4)c3)c2)n(C)c1=O
CC(c1cccc(Nc2nccc(-c3c(-c4cccc(NC(=O)c5c(F)cccc5F)c4)nn4ncccc34)n2)c1)S(C)(=O)=O (stereo unspecified)
Cl.O=C(NC1CCN(CC2(c3ccc(Cl)cc3)CCCCC2)CC1)c1cc[nH]n1

Inhibition, 89%:
Cc1nc2c(c(C)nn2C(C)(C)C)c(C)c1CCC(=O)Nc1ccc(CN2CCCC2)cc1

Inhibition, 93%:
O=C(O)C(F)(F)F.c1ccc(-n2ncc(CNCc3ccc(-c4ccc(-c5nc6ccccc6[nH]5)s4)cc3)n2)cc1

Inhibition, 86%:
Cc1cccc2nc(-c3ccc(-c4cccc(CN5CCC(C(N)=O)CC5)c4)s3)[nH]c12.O=C(O)C(F)(F)F
O=C(O[C@@H]1CN[C@H](C#Cc2cc3ncnc(Nc4ccc5c(cnn5Cc5cccc(F)c5)c4)c3s2)C1)N1CCCC1

Inhibition, 95%:
O=c1cc(NCCCNCc2cc(Br)ccc2F)[nH]c2ccccc12
O=C(Nc1cccc(-c2cccc(-c3nc4cc(F)ccc4[nH]3)c2)c1)c1csnn1
Cc1cccc(C)c1CNc1ccnc2cc(Br)ccc12.Cl

Inhibition, 94%:
COc1ccc(NC(=O)CCNc2cc(C)nc(NCc3ccccc3C)n2)cc1.O=C(O)C(F)(F)F
Nc1ncc(-c2cccc(OCc3ccccc3)c2)cc1-c1nnc2ccc(Cl)nn12
COc1ccc(N2C(N)=NC(N)=NC2(C)C)cc1.Cl
